A selection: hits, their analogues and other compounds. The true share with any hit is near 8.9%.
D3 ag: agonists of human D3 dopamine receptor; actives 0.58% (n = 410,000); max activation, %; P35462; D3R DiscoveRx beta-arrestin cells, luminescence, 90 min; AID 652048; in the data active means max activation above about 30%
Target sequence (P35462 whole entry, looked up): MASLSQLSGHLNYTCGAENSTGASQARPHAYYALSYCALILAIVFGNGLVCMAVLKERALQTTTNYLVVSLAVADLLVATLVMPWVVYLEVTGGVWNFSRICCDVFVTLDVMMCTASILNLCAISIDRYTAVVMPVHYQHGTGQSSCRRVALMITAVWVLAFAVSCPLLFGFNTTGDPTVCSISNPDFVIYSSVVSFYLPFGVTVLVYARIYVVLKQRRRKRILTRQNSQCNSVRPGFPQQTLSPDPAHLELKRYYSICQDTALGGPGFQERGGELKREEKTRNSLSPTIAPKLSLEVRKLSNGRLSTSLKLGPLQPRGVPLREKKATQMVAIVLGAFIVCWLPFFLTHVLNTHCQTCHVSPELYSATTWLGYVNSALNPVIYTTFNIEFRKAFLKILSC
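Cells at 1500/well, incubated overnight, then treated with pinned compounds (dopamine as control) for 90 min at 37 degrees C. DiscoveRx reagent added for 30 - 60 minutes at room temperature; luminescence read.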
SW480 rerep: DNA re-replication induction in SW480 cells; SW480 DNA re-replication, Hoechst DNA content imaging, 48 h; Potency, µM (top dose mostly 46.1 µM), hits mostly activators; actives 1.8% (n = 340,000); AID 624297; further: nearly all actives have a fitted effect of over 55% in size
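Treated cells incubate 48 hr (37 C, 5% CO2), are stained 40 min with Hoechst, and nuclear fluorescence is enumerated; a rise in nuclei with high DNA signal marks re-replication.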
KB-3-1 tox: KB-3-1 parental cell cytotoxicity; actives 1.4% (n = 400,000); KB-3-1 viability, CellTiter-Glo ATP luminescence, 72 h; AID 1347075; Potency, µM (series often up to 46.1 µM), hits mostly cytotoxic; further: nearly all actives have a fitted effect of over 60% in size
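Screening of KB-3-1 cells (DMEM, 10% FBS, phenol-red free) ran from lowest to highest compound concentration; after 72 h at 37 °C viability was read luminescently and curves fitted.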
MCF10A rerep: inducers of DNA re-replication in MCF 10A breast cells; Potency, µM (series often up to 46.1 µM), most hits filed as activators; MCF 10A DNA re-replication, Hoechst nuclear intensity, 48 h; actives 2.9% (n = 350,000); further: nearly all actives have a fitted effect of over 50% in size
D3 antag: D3 dopamine receptor (human) antagonism; P35462; D3R cells, DiscoveRx beta-arrestin luminescence, antagonist mode; hits give low values; max response, negative = inhibition, %; actives 2.5% (n = 360,000); in the data active means max response below about -50%; inconclusive means no clear call, values can overlap the other calls
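Cells expressing the human receptor were seeded at 1500 cells/well, incubated overnight at 37 degrees C in 5% CO2, then exposed to library compounds with dopamine controls for 90 minutes at 37 degrees C before luminescent detection.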
KB-V1 MDR tox: KB-V1 MDR subline cytotoxicity; KB-V1 MDR cells viability, CellTiter-Glo, 72 h; actives 3.4% (n = 400,000); Potency, µM (top dose mostly 46.1 µM), actives largely listed as cytotoxic; further: nearly all actives have a fitted effect of over 60% in size
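Compound-treated KB-V1 multidrug-resistant cells, 72 h, 37 degrees C; viability by CellTiter-Glo. Fitted qHTS curves give the values.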
Hits are given with their value; - = inactive; ? = inconclusive; . = not tested or not shown; [ ] = another dose, or the depositor's remark. Unless noted, the call rests on the fitted dose curve; in most records, active means well fitted curve in the direction sought with a large enough effect; inconclusive means small, poorly fitted or top-dose-only effect, or another doubt; inactive means no such curve, though single readings can be large; an effect the other way counts as inactive or inconclusive.

SMILES	D3 ag	SW480 rerep	KB-3-1 tox	MCF10A rerep	D3 antag	KB-V1 MDR tox
O=C(Nc1ccc(F)cc1F)c1sccc1SCc1cccc(C(F)(F)F)c1	-	-	-	-	-	16µM
CCOC(=O)N1CCN(C(=O)C(C)N(c2ccccc2)S(C)(=O)=O)CC1 (configuration not stated)	-	-	-	-	-	-
CCOc1ccc(NC(=S)c2ccncc2)cc1	-	-	23µM	-	-	21µM
CCOc1ccc(CN2C(=O)c3ccccc3Sc3ccc(C(=O)NCc4ccc(C)cc4)cc32)cc1	-	.	.	.	.	.
Cc1ccc(NC(=O)c2ccc(F)c(S(=O)(=O)NCCc3ccccc3)c2)cc1F	-	.	.	.	.	.
C=CCN(Cc1nc(-c2ccc(OC)cc2)no1)C(=O)c1ccc2c(c1)OCO2	-	-	-	-	-	20.6µM
O=C(COc1ccc(Cl)cc1)N(Cc1ccco1)c1ccccn1	-	.	-	.	.	-
CCOc1ccc(S(=O)(=O)N(CC(=O)N2CCc3ccccc32)Cc2ccco2)cc1	-	-	-	-	-66	-
COc1cc2[nH]c(=S)n(C3CC3)c(=O)c2cc1OC	-	-	?	-	-58	-
CCCCN(CC)S(=O)(=O)c1ccc(C(=O)Nc2nnc(-c3cccs3)o2)cc1	-	?	8.2µM	?	-57	?
CCCSc1nn2c(=O)c3ccccc3nc2s1	-	-	-	-	-51	-
Cc1ccc(NC(=O)C[n+]2cc(-c3ccc(C)cc3)n3c2CCC3)cc1	-	-	-	-	-66	-
CCCN1CCC(=O)N([C@H](COc2ccccc2)c2ccccc2)CC1	-	-[9.22 µM]	-	-	-103.6	?
CC(=O)c1c(C)[nH]c(C(=O)OCc2ccccc2F)c1C	-	-	-	-	-	4.6µM
CCOC(=O)c1c(C)oc2ccc(N(C(C)=O)S(=O)(=O)c3c(C)cc(C)cc3C)cc12	-	.	23µM	.	.	4.1µM
CCOc1ccc(S(=O)(=O)Nc2cccc(C(=O)N3CCN(c4ccccn4)CC3)c2)cc1	-	.	-	.	-	?
CCOC(=O)c1ccc(NC(=O)Nc2ccc3c(c2)OCCO3)cc1	-	-	?	-	-	15µM
O=c1[nH]nc(Cc2ccc(-c3ccc(Cl)cc3)o2)c2ccccc12	-	?	-	8.2µM	-	-
CCCc1cc(=O)[nH]c(SCC(=O)c2cc(C)n(CC(F)(F)F)c2C)n1	-	-	-	-	-	16.4µM
O=C(COC(=O)c1ccccc1C(=O)c1ccc(Cl)c([N+](=O)[O-])c1)NC1CCCCCC1	-	3.7µM	?	2.6µM	?	-
CCOC(=O)c1c(NC(=O)CSc2nnc(C)c(=O)[nH]2)sc(C)c1-c1ccc(C)cc1	-	-	-	?	-	-
Cc1ccc(C)n1-c1c(C(=O)NCC(C)c2ccccc2)sc2ncccc12 (configuration not stated)	-	.	?	.	.	-
CCCN(CCC)C(=O)CSc1nc2ccccc2c(=O)n1CC1COc2ccccc2O1 (configuration not stated)	-	-	?	?	-	21µM
COc1ccc(C=NNC(=S)NC23CC4CC(CC(C4)C2)C3)cc1OC	-	?	?	9.2µM	-	2.9µM
O=C1c2cccc(OCC(=O)N3CCCc4ccccc43)c2CCN1Cc1cccnc1	-	-	?	-	-	3.66µM
SMILES	D3 ag	SW480 rerep	KB-3-1 tox	MCF10A rerep	D3 antag	KB-V1 MDR tox
COC(=O)[C@]1(C)N[C@H](CN(C)C(=O)Nc2ccc(OC)cc2)[C@@H]2C(=O)N(Cc3ccccc3)C(=O)[C@@H]21	34	-	-	-	-	-
Cc1nn(-c2nc3ccccc3n2Cc2ccccc2)c2c1C(=O)CC(C)(C)C2	-	-	?	-	?	21µM
Cc1cc(OC(C)C(=O)N2CCN(CCc3ccccn3)CC2)ccc1Cl (configuration not stated)	-	.	-	.	.	?
CCC(C)Sc1ccc(-c2nc3ccc(C)cn3c2NC2CCCCC2)cc1 (configuration not stated)	-	-[9.22 µM]	-	?	-	?
COc1cc(/C=C/C(=O)c2ccc3c(c2)OCCO3)cc(Br)c1OCC(=O)N(C)C	-	4.6µM	5.2µM	?	?	2.3µM
CCc1cccc(NS(=O)(=O)c2ccc3c(c2)oc(=O)n3C)c1	-	-	?	-	-	4.61µM
Nn1c(SCC(=O)NC2CCCCC2)nnc1C1CC1	-	-	-	-	-62.5	-
Cc1c2cnn(-c3ccccc3)c(=O)c2c(C)n1CC(=O)Nc1ccccc1Br	-	.	-	.	.	-
Cc1noc(C)c1-c1ccc2nc[nH]c(=O)c2c1	.	-[9.22 µM]	13µM	-	.	?
CCCCn1c(N)c(N(CC(C)C)C(=O)CCN2C(=O)C3CC=CCC3C2=O)c(=O)[nH]c1=O (configuration not stated)	-	.	-	.	-	-
CC1CCCN(C(=O)c2ccc(S(=O)(=O)N3CCC(c4nc5ccccc5s4)CC3)cc2)C1 (configuration not stated)	-	-	?	?	-	?
COc1ccc(NC(=O)CSc2nnnn2C2CCCCC2)c(OC)c1	-	-	-	-	-	-
COc1ccc(NC(=S)NNC(=O)c2nnn(-c3ccccc3)c2C)cc1	-	4.1µM	-	-	-	18µM
Cc1ccc(C)c(OCCCCn2ccnc2)c1	-	?	-	-	-	?
Clc1ccc2c(Cl)cc[n+](CCC3CCCCC3)c2c1	.	.	-	.	.	-
CCOc1cc(CNC(C)(C)CO)cc(Br)c1OCc1ccc(Cl)cc1Cl	-	-	-	6.51µM	-	?
Cc1ccc(-c2cc(C(F)(F)F)n3nc(C(=O)NCCCn4ccnc4)cc3n2)cc1C	-	?	-	15µM	-	-
Cc1cccc(-c2nnc3sc(-c4ccccc4)nn23)c1	-	-	-	-	-	-
O=C(C1=C[C@H](c2ccc3c(c2)OCO3)C[C@H](OCc2ccc(CO)cc2)O1)N1CCN(Cc2ccc3c(c2)OCO3)CC1	-	-	?	-	-	-
CN(C)/N=C/C=C1\CCC/C(=C/c2cccs2)C1=O	-	?	-	23µM	-	?
Cc1cc(N2CCC(C)CC2)nc2ccc(NC(=O)CCC(=O)N3CCN(c4ccccc4F)CC3)cc12	-	.	-	.	.	-
Cn1nc([N+](=O)[O-])nc1Oc1ccccc1	-	-	-	-	-	?
Cc1cc2nc(CCN(C(=S)NCC3CCCO3)C3CCCC3)[nH]c2cc1C (configuration not stated)	-	-	-	-	-	-
CCOc1ccc(CNC(=O)c2ccc(Sc3ccc(C)cc3)c(N)c2)cc1OC	-	.	.	.	.	.
CCOC(=O)c1[nH]c2ccccc2c1NC(=O)c1ccccc1OC	-	.	-	.	.	-
CC(C)COCc1ccc(O)c2ncccc12	-	?	?	-	?	?

Assay outcomes (PubChem)
